Experimental data: PubChem BioAssay
Values without a mark were called inactive. Active and inactive are the calls of the source. Rule as the data show it: active = fold change permeability below about 0.7 or above about 1.3; inactive = in between.

Assay: modulators of brain endothelial barrier permeability, primary screen, cell-based, FITC-avidin fluorescence, HTS (AID 1963498); also: test concentration not given here
Conditions: actives lie on both sides

Going from `CN(C)CCCN1c2ccccc2Sc2ccc(Cl)cc21` to `OCCN1CCN(CCCN2c3ccccc3Sc3ccc(Cl)cc32)CC1`, the fold change permeability rises from 1.1 to 1.2.

First: O=c1n(CCCN2CCN(c3cccc(Cl)c3)CC2)nc2ccccn12
Second: O=C(O)c1cccc(-c2ccc(-c3cn(C(=O)N4CCCCC4Cc4ccccc4)nn3)cc2)c1 (centres undefined)
The fold change permeability of the first is higher: 1.1 for the first, 1 for the second.

Compared with `Cc1c(Cl)cccc1Nc1ncccc1C(=O)O`, `O=C(Nc1ccncc1)c1cc([N+](=O)[O-])ccc1Cl` is lower in fold change permeability: 1.1 for the first, 1 for the second.

Going from `CC1(C)CCC(NC(=O)[C@@H](N)CCC(=O)O)CC1` to `CN=C(N)NCCC[C@H](N)C(=O)O`, the fold change permeability falls from 0.9 to 0.8.

Going from `NCCCCC(=O)O` to `NC1C=CC=C(C(=O)O)C1` (centres undefined), the fold change permeability falls from 1.1 to 0.9.

Going from `C[C@]12CC[C@@H]3c4ccc(O)cc4CC[C@H]3[C@@H]1CC[C@@H]2O` to `C[C@]12CC[C@@H]3c4ccc(O)cc4CC[C@H]3[C@@H]1CCC2=O`, the fold change permeability falls from 1 to 0.9.

First: CC(C)[C@H]1C(=O)N[C@@H](CCCN=C(N)N)C(=O)NCC(=O)N[C@@H](CC(=O)O)C(=O)N[C@H](Cc2ccccc2)C(=O)N1C
Second: CCCCOc1cc(CC2CNC(=O)N2)ccc1OC (centres undefined)
The fold change permeability of the first is higher: 1.2 for the first, 0.8 for the second.

Going from `Cc1ccccc1C(OCCN(C)C)c1ccccc1` (centres undefined) to `CN(C)CC[C@@H](c1ccc(Cl)cc1)c1ccccn1`, the fold change permeability rises from 1 to 1.1.

`O=c1cc(-c2ccc([N+](=O)[O-])cc2)nc2c(-c3ccc(Cl)cc3)c(Cc3ccccc3)[nH]n12` and `C[C@@H](c1nc(-c2ccc(C#N)cc2)cs1)[C@](O)(Cn1cncn1)c1cc(F)ccc1F` are the same in fold change permeability: 1.2 for the first, 1.2 for the second.

`O=C(Nc1ccc(-n2nc(C(F)(F)F)cc2C(F)(F)F)cc1)c1ccncc1F` and `Cc1cc(NC(=O)Nc2ccc3c(ccn3C)c2)sn1` are the same in fold change permeability: 1.2 for the first, 1.2 for the second.

`NC(=O)C1=CN(C2OC(COP(=O)(O)OP(=O)(O)OC[C@H]3O[C@@H](n4cnc5c(N)ncnc54)C(OP(=O)(O)O)[C@H]3O)C(O)C2O)C=CC1` (some centres undefined) and `Nc1nc(N)c2nc(CNc3ccc(C(=O)N[C@@H](CCC(=O)O)C(=O)O)cc3)cnc2n1` are the same in fold change permeability: 0.9 for the first, 0.9 for the second.

First: CC(=O)[C@@]1(O)CC[C@H]2[C@@H]3CCC4=CC(=O)CC[C@]4(C)[C@H]3CC[C@@]21C
Second: C[C@H]1O[C@@H](n2cc(F)c(=O)[nH]c2=O)[C@H](O)[C@@H]1O
The fold change permeability of the first is higher: 1 for the first, 0.8 for the second.

`CC(=O)N[C@H](C(=O)O)C(C)(C)SN=O` and `COc1ccc(CC(C)NCC(O)c2ccc(O)c(NC=O)c2)cc1` (centres undefined) are the same in fold change permeability: 0.9 for the first, 0.9 for the second.

`Cc1ccc(N(CC2=NCCN2)c2cccc(O)c2)cc1` and `CCCN1C[C@H](CSC)C[C@@H]2c3cccc4[nH]cc(c34)C[C@H]21` are the same in fold change permeability: 1.1 for the first, 1.1 for the second.

`N=c1ccn2c(n1)O[C@H]1[C@H](O)[C@@H](CO)O[C@H]12` gave a fold change permeability of 1.1.

With `CCC(NC(C)C)C(O)c1ccc(O)c(O)c1` (centres undefined) the fold change permeability was 1.9 (active).
For `Cc1cc(N)c2ccccc2[n+]1CCCCCCCCCC[n+]1c(C)cc(N)c2ccccc21`, the fold change permeability was 1.6 (active).
In the case of `CSc1ccccc1N1CCN(CCCCCC(=O)NC2CCCc3ccccc32)CC1` (centres undefined), the fold change permeability is reported as 1.3 (active).
In the case of `Cc1nc2sccn2c(=O)c1CCN1CCC(=C(c2ccc(F)cc2)c2ccc(F)cc2)CC1`, the fold change permeability is reported as 1.9 (active).
For `NCCCCNCCCN`, the fold change permeability was 0.7 (active).
With `O[Si](CCCN1CCCCC1)(c1ccc(F)cc1)C1CCCCC1` (centres undefined) the fold change permeability was 1.4 (active).
With `C=CCN1CCc2cc(O)c(O)cc2C(c2ccccc2)C1` (centres undefined) the fold change permeability was 0.7 (active).
In the case of `CN1CCC(=C2c3ccccc3CC(=O)c3sccc32)CC1`, the fold change permeability is reported as 1.4 (active).
In the case of `CCCCS(=O)(=O)N[C@@H](Cc1ccc(OCCCCC2CCNCC2)cc1)C(=O)O`, the fold change permeability is reported as 1.5 (active).
With `O=c1[nH]c2cc(C(F)(F)F)ccc2n1-c1cc(C(F)(F)F)ccc1O` the fold change permeability was 1.3 (active).
